Measurements as given in PubChem BioAssay (NCI).
This is part of a sample that, as a whole, favours compounds with a hit. Of some 79,000 tested, about 15% had one in any assay. Calls of active or inactive are those of the source. No stated cut-off is given here; in the data, active means growth inhibition above about 70%; inactive means the rest.

How the values were obtained:
[1] = NCI Yeast Anticancer Drug Screen. Data for the rad52 strain (AID 147);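 further: 0% = growth of vehicle-treated control cultures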; settings: S. cerevisiae rad52 mutant growth inhibition, hits give high values
How it was run: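 Here a repair-compromised yeast strain receives each compound; its growth is then quantified and normalised to vehicle-only controls.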

[2] = NCI Yeast Anticancer Drug Screen. Data for the wt1 strain (AID 149);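 further: 0% = growth of vehicle-treated wt1 cultures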; settings: S. cerevisiae wt1 strain (SPY 50644) growth inhibition, hits give high values
How it was run: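 Measured: growth of wt1 yeast under compound versus vehicle treatment, reported as inhibition.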

[3] = NCI Yeast Anticancer Drug Screen. Data for the rad50EPP+ strain (AID 151);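 further: 0% = growth of vehicle-treated control cultures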; settings: S. cerevisiae rad50 mutant strain, hits give high values
How it was run: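 Read-out is yeast growth inhibition relative to vehicle; cells used were the rad50EPP+ strain.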

[4] = NCI Yeast Anticancer Drug Screen. Data for the mgt1 strain (AID 153); settings: S. cerevisiae mgt1 mutant growth inhibition, hits give high values
How it was run: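 Measured: inhibition of mgt1 yeast growth by compound, normalized to vehicle-treated cultures.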

[5] = NCI Yeast Anticancer Drug Screen. Data for the rad50 strain (AID 155);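 further: 0% = growth of vehicle-only cultures of the same strain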; settings: S. cerevisiae rad50 strain growth inhibition, hits give high values
How it was run: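 Growth of the mutant yeast was measured after compound exposure and referenced to vehicle-treated cultures.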

[6] = NCI Yeast Anticancer Drug Screen. Data for the mec2-1 strain (AID 157); settings: S. cerevisiae mec2-1 strain, hits give high values
How it was run: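 Using mec2-1 yeast: add compound, measure growth, express inhibition versus vehicle-treated cultures.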

[7] = NCI Yeast Anticancer Drug Screen. Data for the rad14 strain (AID 159);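 further: 0% = growth of vehicle-treated control cultures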; settings: S. cerevisiae rad14 strain growth inhibition, hits give high values
How it was run: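 Here, inhibition of yeast growth was measured after compound exposure, using a strain with a genetic defect in DNA damage repair and vehicle-treated cultures as the reference.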

[8] = NCI Yeast Anticancer Drug Screen. Data for the sgs1 mgt1 strain (AID 161);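 further: 0% = growth of cultures given vehicle only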; settings: S. cerevisiae sgs1 mgt1 strain, hits give high values
How it was run: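 Compounds are added to genetically altered yeast, and growth is compared with cultures given vehicle alone to give percent inhibition.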

[9] = NCI Yeast Anticancer Drug Screen. Data for the CLN2oe strain (AID 163);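 further: 0% = growth of vehicle-only control cultures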; settings: S. cerevisiae CLN2oe strain, hits give high values
How it was run: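 Whole-cell yeast growth assay. A strain engineered for altered cell-cycle control received compound, and inhibition relative to vehicle-treated cultures was recorded.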

[10] = NCI Yeast Anticancer Drug Screen. Data for the cln2 rad14 strain (AID 165);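 further: 0% = growth equal to vehicle treated cultures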; settings: S. cerevisiae cln2 rad14 strain, hits give high values
How it was run: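 Yeast strain cln2 rad14, bearing defects in cell cycle control and DNA repair, serves as the test system; values reflect growth inhibition compared with vehicle.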

[11] = NCI Yeast Anticancer Drug Screen. Data for the bub3 strain (AID 167); settings: S. cerevisiae bub3 mutant strain, hits give high values
How it was run: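 Whole-cell yeast assay. The mutant strain was incubated with compounds, and growth inhibition was determined by comparison with vehicle-treated cells.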

[12] = NCI Yeast Anticancer Drug Screen. Data for the wt2 strain (AID 169);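 further: 0% = growth of vehicle-treated yeast cultures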; settings: S. cerevisiae wt2 strain growth inhibition, hits give high values
How it was run: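 Treated yeast vs. vehicle-treated yeast: growth inhibition determined.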

[13] = NCI Yeast Anticancer Drug Screen. Data for the mlh1 strain (AID 171);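 further: 0% = growth of vehicle-treated control cultures of the same strain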; settings: S. cerevisiae mlh1 strain growth inhibition, hits give high values
How it was run: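 A yeast strain with a defined genetic lesion serves as the test organism. Cultures receive compound or vehicle, and growth is measured.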

[14] = NCI Yeast Anticancer Drug Screen. Data for the sgs1 strain (AID 173);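 further: 0% = growth of vehicle-only control cultures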; settings: S. cerevisiae sgs1 mutant, hits give high values
How it was run: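 A genetically defined yeast mutant is incubated with the test compound, and its growth is compared to that of the same strain given vehicle.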

[15] = NCI Yeast Anticancer Drug Screen. Data for the mlh1 rad18 strain (AID 175); settings: S. cerevisiae mlh1 rad18 strain growth inhibition, hits give high values
How it was run: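 Steps: expose repair-defective yeast to compound; measure growth; express inhibition against vehicle-treated controls.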

[16] = NCI Yeast Anticancer Drug Screen. Data for the rad18 strain (AID 177); settings: S. cerevisiae rad18 mutant growth inhibition, hits give high values
How it was run: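 Measured value is growth inhibition of a yeast strain bearing a DNA repair alteration, referenced to vehicle-treated cells.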

[17] = at 5.0 µM (retest, dose inferred, filed as 0.5)
[18] = at 50.0 µM (retest, dose inferred, filed as 5.0)

Measured: growth inhibition

CCNCC(=O)O[C@]1(CC)C(=O)OCc2c1cc1n(c2=O)Cc2cc3ccccc3nc2-1
inactive: [1]; at 1.2 µM 38% | [1]; at 3.7 µM 28% | [1]; at 11.0 µM 20% | [1]; at 33.0 µM 19% | [1]; at 100.0 µM 16% | [2]; at 1.2 µM 19% | [2]; at 3.7 µM 12% | [2]; at 11.0 µM 13% | [2]; at 33.0 µM 2% | [2]; at 100.0 µM 4% | [3]; at 1.2 µM 35% | [3]; at 3.7 µM 25% | [3]; at 11.0 µM 9% | [3]; at 33.0 µM 2% | [3]; at 100.0 µM -11% | [4]; at 1.2 µM 22% | [4]; at 3.7 µM 33% | [4]; at 11.0 µM 26% | [4]; at 33.0 µM 18% | [4]; at 100.0 µM 23% | [5]; at 1.2 µM 22% | [5]; at 3.7 µM 15% | [5]; at 11.0 µM 17% | [5]; at 33.0 µM 10% | [5]; at 100.0 µM -6% | [6]; at 1.2 µM 35% | [6]; at 3.7 µM 19% | [6]; [17] 4% | [6]; at 11.0 µM 19% | [6]; at 33.0 µM 6% | [6]; at 100.0 µM 6% | [7]; at 1.2 µM 11% | [7]; at 3.7 µM 6% | [7]; at 11.0 µM -1% | [7]; at 33.0 µM 6% | [7]; at 100.0 µM 1% | [8]; [17] 31% | [8]; [18] 60% | [8]; at 50.0 µM 57.5% | [9]; at 1.2 µM 33% | [9]; at 3.7 µM 30% | [9]; at 11.0 µM 32% | [9]; at 33.0 µM 22% | [9]; at 100.0 µM 18% | [10]; [17] 15% | [10]; [18] 31% | [10]; at 50.0 µM 25.6% | [11]; at 1.2 µM 28% | [11]; at 3.7 µM 1% | [11]; [17] 7% | [11]; at 11.0 µM 14% | [11]; at 33.0 µM -2% | [11]; [18] 39% | [11]; at 50.0 µM 40.8% | [11]; at 100.0 µM -6% | [12]; at 1.2 µM -29% | [12]; at 3.7 µM -32% | [12]; at 11.0 µM -19% | [12]; at 33.0 µM 25% | [13]; at 1.2 µM 13% | [13]; at 3.7 µM 6% | [13]; at 11.0 µM -2% | [13]; at 33.0 µM -13% | [13]; at 100.0 µM -21% | [14]; at 1.2 µM 9% | [14]; at 3.7 µM 15% | [14]; at 11.0 µM 13% | [14]; at 33.0 µM 5% | [14]; at 100.0 µM -21% | [15]; [17] 16% | [15]; [18] 47% | [15]; at 50.0 µM 47.4% | [16]; at 1.2 µM 25% | [16]; at 3.7 µM 27% | [16]; at 11.0 µM 21% | [16]; at 33.0 µM 22% | [16]; at 100.0 µM 13%
active: [5]; [17] 72% | [5]; [18] 90% | [5]; at 50.0 µM 86% | [6]; [18] 73% | [6]; at 50.0 µM 76% | [12]; at 100.0 µM 76%
